These results are taken from paper PMC7862700, “An all-to-all approach to the identification of sequence-specific readers for epigenetic DNA modifications on cytosine”.

Common to all, as to assay: DAPPL (digital affinity profiling via proximity ligation, sequencing); 10 mM Tris-HCl pH 7.5, 50 mM NaCl, 1 mM DTT, 4% glycerol, room temperature, 30 min; GST-TFs on glutathione beads, 16-mer random dsDNA library, 0.1% formaldehyde crosslink after washing; high values mean tight binding
What all share (conditions): protein: recombinant; tags: N-terminal GST; dsDNA, one strand shown

One experiment concerns the target T1, FLI1 (Homo sapiens, UniProt Q01543 1-452).
T1 sequence: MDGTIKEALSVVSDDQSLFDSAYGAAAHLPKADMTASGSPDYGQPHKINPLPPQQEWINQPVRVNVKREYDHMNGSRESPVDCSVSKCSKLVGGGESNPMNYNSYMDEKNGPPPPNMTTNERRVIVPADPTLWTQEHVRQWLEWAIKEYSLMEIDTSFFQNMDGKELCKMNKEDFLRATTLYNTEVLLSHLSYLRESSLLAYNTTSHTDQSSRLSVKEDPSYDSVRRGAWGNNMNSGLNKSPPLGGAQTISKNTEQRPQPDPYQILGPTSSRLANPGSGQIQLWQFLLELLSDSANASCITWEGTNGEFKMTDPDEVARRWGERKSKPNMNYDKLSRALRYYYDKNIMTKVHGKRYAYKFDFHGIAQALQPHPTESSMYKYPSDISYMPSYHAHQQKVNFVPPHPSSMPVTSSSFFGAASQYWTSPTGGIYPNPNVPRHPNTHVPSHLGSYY
Summed up:
(§1)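 Human transcription factors carrying a GST fusion were produced in yeast, bound to glutathione beads, tagged with DNA barcodes and pooled together with a tag-only sample. Each pool was held with 200 nmole of a random double-stranded 16-mer DNA library in Tris/NaCl/DTT/glycerol buffer for 30 min at room temperature, then washed, crosslinked in 0.1% formaldehyde, proximity-ligated with BsaI/T4 ligase (1 h, 37 °C), PCR-amplified and sequenced on an Illumina NextSeq500. Binding signal is the read frequency of each hexamer for a given factor divided by its frequency in the tag-only sample.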

A further experiment concerns the target T2, GABPA (Homo sapiens, UniProt Q06546 1-454).
T2 sequence: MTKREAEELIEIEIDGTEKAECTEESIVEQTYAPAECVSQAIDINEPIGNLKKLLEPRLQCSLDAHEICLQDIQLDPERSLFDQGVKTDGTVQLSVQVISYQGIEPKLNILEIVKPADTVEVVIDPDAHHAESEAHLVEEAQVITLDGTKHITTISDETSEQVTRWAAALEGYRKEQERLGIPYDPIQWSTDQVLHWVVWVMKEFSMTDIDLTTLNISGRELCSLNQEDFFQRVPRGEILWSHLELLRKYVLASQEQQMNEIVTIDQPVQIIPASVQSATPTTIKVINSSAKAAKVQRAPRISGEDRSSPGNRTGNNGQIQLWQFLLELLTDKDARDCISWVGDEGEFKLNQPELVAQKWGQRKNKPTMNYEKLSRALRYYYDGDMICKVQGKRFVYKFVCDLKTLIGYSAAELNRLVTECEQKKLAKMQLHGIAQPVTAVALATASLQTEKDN
In a few lines: as §1

For another experiment, the target named is T3, ERG (Homo sapiens, UniProt P11308 1-479).
T3 sequence: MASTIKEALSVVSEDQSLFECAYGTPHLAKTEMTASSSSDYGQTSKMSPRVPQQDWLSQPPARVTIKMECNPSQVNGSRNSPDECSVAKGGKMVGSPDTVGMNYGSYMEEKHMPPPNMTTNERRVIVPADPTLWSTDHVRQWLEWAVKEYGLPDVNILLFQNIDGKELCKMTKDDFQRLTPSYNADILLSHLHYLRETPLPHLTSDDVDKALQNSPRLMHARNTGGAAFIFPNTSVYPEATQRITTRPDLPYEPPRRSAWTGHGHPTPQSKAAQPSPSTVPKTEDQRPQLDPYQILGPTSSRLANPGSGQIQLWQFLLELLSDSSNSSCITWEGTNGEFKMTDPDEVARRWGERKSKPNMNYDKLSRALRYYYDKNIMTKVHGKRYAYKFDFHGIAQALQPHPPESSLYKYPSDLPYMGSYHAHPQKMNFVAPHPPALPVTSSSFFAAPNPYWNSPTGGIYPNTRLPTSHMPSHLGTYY
In a few lines:
as §1

Another experiment concerns the target ELF1 (Homo sapiens, UniProt P32519 1-619). Summed up: as §1
The next experiment has as its target T4, EHF (Homo sapiens, UniProt Q9NZC4 1-300).
T4 sequence: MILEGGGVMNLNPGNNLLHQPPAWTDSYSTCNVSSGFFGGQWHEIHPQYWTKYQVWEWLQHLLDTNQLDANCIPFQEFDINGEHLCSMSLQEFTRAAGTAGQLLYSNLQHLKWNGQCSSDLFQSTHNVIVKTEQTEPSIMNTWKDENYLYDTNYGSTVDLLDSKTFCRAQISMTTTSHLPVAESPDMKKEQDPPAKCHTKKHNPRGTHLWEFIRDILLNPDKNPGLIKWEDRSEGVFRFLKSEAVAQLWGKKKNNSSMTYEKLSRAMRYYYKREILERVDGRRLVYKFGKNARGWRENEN
Summed up: as §1

For a further experiment, the target named is SPI1 (Homo sapiens, UniProt P17947 1-270). In a few lines: as §1
The next experiment deals with SPIB (Homo sapiens, UniProt Q01892 1-262). Summed up:
as §1

Another experiment has as its target T5, ELK3 (Homo sapiens, UniProt P41970 1-407).
T5 sequence: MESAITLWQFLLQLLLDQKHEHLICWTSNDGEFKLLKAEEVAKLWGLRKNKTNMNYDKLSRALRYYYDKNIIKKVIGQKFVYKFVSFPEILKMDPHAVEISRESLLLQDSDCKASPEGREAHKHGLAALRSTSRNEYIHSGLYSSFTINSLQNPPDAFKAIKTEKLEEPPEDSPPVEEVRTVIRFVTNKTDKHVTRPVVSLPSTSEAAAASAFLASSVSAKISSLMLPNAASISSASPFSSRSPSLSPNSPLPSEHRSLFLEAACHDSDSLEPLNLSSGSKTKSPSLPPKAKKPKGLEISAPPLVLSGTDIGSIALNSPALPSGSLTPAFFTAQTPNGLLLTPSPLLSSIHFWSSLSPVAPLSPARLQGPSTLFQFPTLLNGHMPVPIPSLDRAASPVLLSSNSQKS
In a few lines: as §1

A further experiment concerns the target T6, ELK1 (Homo sapiens, UniProt P19419 1-428).
T6 sequence: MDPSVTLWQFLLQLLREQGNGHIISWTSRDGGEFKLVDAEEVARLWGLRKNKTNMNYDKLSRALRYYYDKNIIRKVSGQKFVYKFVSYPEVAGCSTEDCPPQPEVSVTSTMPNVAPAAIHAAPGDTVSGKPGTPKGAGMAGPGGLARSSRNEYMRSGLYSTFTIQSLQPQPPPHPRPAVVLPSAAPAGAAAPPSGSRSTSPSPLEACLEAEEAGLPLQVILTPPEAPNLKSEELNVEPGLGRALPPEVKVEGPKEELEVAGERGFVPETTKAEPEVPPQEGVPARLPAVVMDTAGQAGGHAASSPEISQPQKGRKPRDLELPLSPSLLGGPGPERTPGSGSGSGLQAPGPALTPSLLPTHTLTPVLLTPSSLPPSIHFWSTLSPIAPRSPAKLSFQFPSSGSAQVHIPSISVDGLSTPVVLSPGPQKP
Summed up:
as §1

Sequence of SPIB (Q01892 whole entry): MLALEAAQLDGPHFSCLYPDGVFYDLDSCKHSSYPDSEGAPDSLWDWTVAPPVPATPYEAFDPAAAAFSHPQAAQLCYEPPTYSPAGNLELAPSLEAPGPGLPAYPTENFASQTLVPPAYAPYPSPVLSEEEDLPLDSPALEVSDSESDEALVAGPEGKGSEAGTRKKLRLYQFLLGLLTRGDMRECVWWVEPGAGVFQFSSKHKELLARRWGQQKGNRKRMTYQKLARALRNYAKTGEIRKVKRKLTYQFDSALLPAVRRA
Sequence of ELF1 (P32519 whole entry): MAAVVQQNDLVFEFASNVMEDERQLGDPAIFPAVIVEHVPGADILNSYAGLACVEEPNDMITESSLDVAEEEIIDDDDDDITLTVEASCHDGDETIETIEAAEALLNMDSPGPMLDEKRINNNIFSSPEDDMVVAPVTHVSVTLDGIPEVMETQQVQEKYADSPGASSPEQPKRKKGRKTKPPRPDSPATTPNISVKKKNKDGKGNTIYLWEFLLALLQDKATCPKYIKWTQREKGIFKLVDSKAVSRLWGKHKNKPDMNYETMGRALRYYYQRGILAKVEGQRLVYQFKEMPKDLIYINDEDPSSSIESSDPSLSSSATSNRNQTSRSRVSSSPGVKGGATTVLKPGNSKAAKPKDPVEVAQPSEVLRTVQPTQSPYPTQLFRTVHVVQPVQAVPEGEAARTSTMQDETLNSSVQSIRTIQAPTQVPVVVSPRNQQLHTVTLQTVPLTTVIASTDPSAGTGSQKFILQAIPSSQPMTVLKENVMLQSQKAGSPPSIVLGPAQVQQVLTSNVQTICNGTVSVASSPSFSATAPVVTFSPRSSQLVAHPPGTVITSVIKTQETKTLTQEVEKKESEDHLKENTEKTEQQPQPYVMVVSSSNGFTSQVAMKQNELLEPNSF

Consider CTCGGT, for which the binding signal in the experiment with FLI1 was 1.12 fold enrichment (6-mer frequency, TF over GST control); in the experiment with GABPA it was 1.09 fold enrichment (6-mer frequency, TF over GST control); with ERG, 1.04 fold enrichment (6-mer frequency, TF over GST control); in the experiment with ELF1 it was 1.17 fold enrichment (6-mer frequency, TF over GST control); with EHF it was 1.07 fold enrichment (6-mer frequency, TF over GST control); with SPI1, 1.1 fold enrichment (6-mer frequency, TF over GST control). Moreover, the binding signal with SPIB is 1.21 fold enrichment (6-mer frequency, TF over GST control).

In the case of GTTAAA, the binding signal in the experiment with FLI1 was 1.03 fold enrichment (6-mer frequency, TF over GST control); with GABPA, 1.01 fold enrichment (6-mer frequency, TF over GST control); with ERG it was 1.03 fold enrichment (6-mer frequency, TF over GST control); with SPI1 it was 1.08 fold enrichment (6-mer frequency, TF over GST control); in the experiment with SPIB, 1.07 fold enrichment (6-mer frequency, TF over GST control); in the experiment with ELK3, 1.01 fold enrichment (6-mer frequency, TF over GST control).

Turning to GAAAGA, the binding signal with FLI1 was 1.01 fold enrichment (6-mer frequency, TF over GST control); with ERG, 1.02 fold enrichment (6-mer frequency, TF over GST control); with ELF1 it was 1.08 fold enrichment (6-mer frequency, TF over GST control); with EHF it was 1.01 fold enrichment (6-mer frequency, TF over GST control); in the experiment with SPI1, 1.14 fold enrichment (6-mer frequency, TF over GST control); in the experiment with SPIB, 1.02 fold enrichment (6-mer frequency, TF over GST control).

With GGCTTA, the binding signal is 1.05 fold enrichment (6-mer frequency, TF over GST control) with FLI1; 1.17 fold enrichment (6-mer frequency, TF over GST control) with GABPA; 1.04 fold enrichment (6-mer frequency, TF over GST control) with ERG; 1.08 fold enrichment (6-mer frequency, TF over GST control) with ELF1; 1.02 fold enrichment (6-mer frequency, TF over GST control) in the experiment with EHF; 1.02 fold enrichment (6-mer frequency, TF over GST control) in the experiment with SPI1. For the same sequence, the binding signal in the experiment with ELK3 was 1.01 fold enrichment (6-mer frequency, TF over GST control).

For the sequence TGCTGT, the binding signal was 1.03 fold enrichment (6-mer frequency, TF over GST control) with FLI1; 1 fold enrichment (6-mer frequency, TF over GST control) with ELK1; 1.09 fold enrichment (6-mer frequency, TF over GST control) with ELF1; 1.13 fold enrichment (6-mer frequency, TF over GST control) with EHF; 1 fold enrichment (6-mer frequency, TF over GST control) with SPIB.

Consider TCTAGG, for which the binding signal is 1.12 fold enrichment (6-mer frequency, TF over GST control) with FLI1; 1.1 fold enrichment (6-mer frequency, TF over GST control) with GABPA; 1.02 fold enrichment (6-mer frequency, TF over GST control) in the experiment with ERG; 1.05 fold enrichment (6-mer frequency, TF over GST control) with ELF1; 1.11 fold enrichment (6-mer frequency, TF over GST control) with SPIB; 1.07 fold enrichment (6-mer frequency, TF over GST control) with ELK3.

Take CATGTA: the binding signal was 1.15 fold enrichment (6-mer frequency, TF over GST control) in the experiment with FLI1; 1.06 fold enrichment (6-mer frequency, TF over GST control) with ELK1; 1.11 fold enrichment (6-mer frequency, TF over GST control) in the experiment with ELF1; 1.04 fold enrichment (6-mer frequency, TF over GST control) with EHF; 1.02 fold enrichment (6-mer frequency, TF over GST control) with SPI1; 1.13 fold enrichment (6-mer frequency, TF over GST control) with ELK3.

For the sequence TCATCG, the binding signal was 1.12 fold enrichment (6-mer frequency, TF over GST control) with FLI1; 1.01 fold enrichment (6-mer frequency, TF over GST control) in the experiment with ELF1; 1.05 fold enrichment (6-mer frequency, TF over GST control) with EHF; 1.13 fold enrichment (6-mer frequency, TF over GST control) with SPIB; 1.02 fold enrichment (6-mer frequency, TF over GST control) with ELK3.

Take ATCAGC: the binding signal was 1.03 fold enrichment (6-mer frequency, TF over GST control) with FLI1; 1.08 fold enrichment (6-mer frequency, TF over GST control) with ELK1; 1.01 fold enrichment (6-mer frequency, TF over GST control) with ELF1; 1.02 fold enrichment (6-mer frequency, TF over GST control) with EHF; 1.02 fold enrichment (6-mer frequency, TF over GST control) with SPIB; 1.03 fold enrichment (6-mer frequency, TF over GST control) with ELK3.

For the sequence TATTAG, the binding signal with FLI1 is 1.05 fold enrichment (6-mer frequency, TF over GST control); with ELK1, 1.03 fold enrichment (6-mer frequency, TF over GST control); with ERG it was 1.07 fold enrichment (6-mer frequency, TF over GST control); with EHF, 1.02 fold enrichment (6-mer frequency, TF over GST control); with SPI1, 1.09 fold enrichment (6-mer frequency, TF over GST control); in the experiment with ELK3, 1.18 fold enrichment (6-mer frequency, TF over GST control).
